Experimental data: PubChem BioAssay AID588397 (National Center for Advancing Translational Sciences (NCATS), 2011)
In all, about 1,300 compounds went through this assay and about 1,000 (77%) were called active. Inconclusive results (about 7%) are left out. Calls come from the whole dose curve; as a rule, active = well fitted inhibition curve with a large enough effect; inconclusive = small, poorly fitted or top-dose-only effect; inactive = no such curve, though single readings can be large or run the other way. So high a share suggests a set chosen from earlier hits. Some of the results follow.

Test: qHTS of small molecules that selectively kill Giardia lamblia: Hit Validation.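 Note: viability measured as ATP content by luminescence so killing lowers signal; trophozoites exposed to compounds for 48 h anaerobically at 37 °C; nearly all actives have a fitted effect of over 65% in size.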
Conditions: Giardia lamblia trophozoite viability, dose-response; series mostly up to 38.3 µM; activity change, negative = killing: at the top concentration
Outline: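 Trophozoites 100 cells/well + cpd; 48 hrs, 37 deg C, anaerobic. ATPLite 1-Step added, 15-30 min RT, luminescence read (ATP-based viability).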
% is set by controls: 0 for no effect and ±100 for the full control effect; potency is the fitted concentration of half-maximal effect.

| Compound | activity change, negative = killing | Potency |
| --- | --- | --- |
| O=C1CC(SC(=Nc2ccccc2)Nc2ccccc2)C(=O)N1c1cccc2ccccc12 (stereo not given) | 8.54% (inactive) | – |
| CC(=O)Nc1nc(-c2cc([N+](=O)[O-])cs2)cs1 | – | 1.16 µM (active) |
| O=C(COC(=O)c1cc(Cl)ccc1O)NC(=O)NCc1ccccc1 | 1.53% (inactive) | – |
| Cc1cc(Nc2ccccc2)c2c([N+](=O)[O-])cc(C)c(C)c2n1 | – | 0.259 µM (active) |
| O=[N+]([O-])c1cncc([N+](=O)[O-])c1Nc1ccccc1Cl | – | 5.16 µM (active) |
| CCOC(=O)c1c(C)[nH]c(C)c1S(=O)(=O)N1CCN(c2ccc([N+](=O)[O-])cc2)CC1 | – | 7.29 µM (active) |
| Cc1cnc(N=Nc2ccccc2)[nH]1 | – | 9.18 µM (active) |
| COc1ccc(N(Cc2ccccc2)C(=O)OC(C)(C)C)c(C(=O)N(C)OC)c1 | -1.53% (inactive) | – |
| CCCSc1nc2c(c(=O)n1CC)SC(C)C2 (stereo not given) | -12.4% (inactive) | – |
| CN(C)/[N+]([O-])=N/Oc1ccc([N+](=O)[O-])cn1 | – | 2.59 µM (active) |
| CC12CN3CC(C)(CN(C1)C3c1ccc([N+](=O)[O-])o1)C2 (stereo not given) | – | 1.3 µM (active) |
| O=C1C(c2ccncc2)=C(O)c2ccccc21 | – | 9.18 µM (active) |
| CCN1CCN(Cc2ccc(NC(=O)Nc3ccccc3)cc2)CC1 | – | 9.18 µM (active) |
| COc1ccc(S(=O)(=O)N2CCCCC2)cc1NC(=O)c1ccc([N+](=O)[O-])o1 | – | 1.45 µM (active) |
| CCOC(=O)/C=C/[C@H]1CCc2cccc(Cl)c2O1 | -22.7% (inactive) | – |
| COCCNC(=O)/C(C#N)=C/c1ccc(O)c([N+](=O)[O-])c1 | – | 4.6 µM (active) |
| c1ccc(-c2nc(-c3cnc4ccccc4n3)cs2)cc1 | – | 5.79 µM (active) |
| CN1C(=O)/C(=C/c2ccc(O)c([N+](=O)[O-])c2)NC1=S | – | 3.26 µM (active) |
| N=C1C(c2ccccc2)=C(O)CN1c1cccc(S(=O)(=O)N2CCOCC2)c1 | -16.5% (inactive) | – |
| Cc1ccc(C2=NCCn3c2c2ccc(C(F)(F)F)cc2[n+]3[O-])cc1 | – | 0.13 µM (active) |
| C(=C\c1nccc2ccccc12)/c1ccc(N2CCOCC2)cc1 | – | 2.31 µM (active) |
| CC(Oc1cccnc1[N+](=O)[O-])C(=O)Nc1ccc(F)cc1 (stereo not given) | – | 5.16 µM (active) |
| CC(=O)O[C@@H]1[C@@H](OC(C)=O)[C@H](n2ccc3cc([N+](=O)[O-])ccc32)OC[C@@H]1OC(C)=O | – | 0.259 µM (active) |
| O=C(CCN1C(=O)c2ccccc2C1=O)Nc1ccccc1C(F)(F)F | 21% (inactive) | – |

| Compound | activity change, negative = killing | Potency |
| --- | --- | --- |
| O=[N+]([O-])c1ccc(CSc2nnc(-c3cccnc3)o2)cc1 | – | 3.65 µM (active) |
| O=C(CCc1ccccc1)Nc1ncc([N+](=O)[O-])s1 | – | 0.23 µM (active) |
| Cc1nnc(N/N=C/c2cccs2)[nH]c1=O | 0.18% (inactive) | – |
| CCN(CC)C(=O)Cn1cc([N+](=O)[O-])cc1[N+](=O)[O-] | – | 0.46 µM (active) |
| O=[N+]([O-])c1cc(S(=O)(=O)N2CCCC2)ccc1N/N=C/c1ccncc1 | – | 2.31 µM (active) |
| COc1ccc(Cn2ccnc2SCC(=O)NC2CCCC2)cc1 | -1.53% (inactive) | – |
| Cc1ccc(-c2[nH][nH]c(=O)c(=O)c2N=Nc2ccccc2)cc1 | – | 1.3 µM (active) |
| Cn1nc(-c2ccc(F)cc2)nc2c(=O)n(C)c(=O)nc1-2 | – | 0.103 µM (active) |
| COc1ccc(OCc2nnc3n2N=C(c2ccc(OC)cc2)CS3)cc1 | -24.4% (inactive) | – |
| Cn1nc([N+](=O)[O-])nc1Sc1cccc2cccnc12 | – | 7.29 µM (active) |
| COc1ccc(N2CCCC2)c(NC(=O)c2ccc([N+](=O)[O-])o2)c1 | – | 0.516 µM (active) |
| COc1ccccc1Nc1cc(C)nc2c(C)ccc([N+](=O)[O-])c12 | – | 2.59 µM (active) |
| Cc1ccc(Nc2nc(=O)c3cc([N+](=O)[O-])ccc3s2)cc1 | – | 7.29 µM (active) |
| CN(C(=O)CSc1nc2ccc([N+](=O)[O-])cc2s1)C1CCS(=O)(=O)C1 (stereo not given) | – | 1.45 µM (active) |
| CN(C)C(=O)C[n+]1ccc(C(N)=O)cc1 | -26.8% (inactive) | – |
| O=c1c(-c2ccc(F)cc2)coc2cc(O)ccc12 | – | 0.918 µM (active) |
| Cc1cc(=O)oc2cc(O)c(N=Nc3ccccc3)cc12 | – | 1.03 µM (active) |
| Cc1cc(N/N=C/c2ccc([N+](=O)[O-])o2)nc2ccccc12 | – | 1.83 µM (active) |
| Cc1ccc(OCC(=O)Nc2cc(S(=O)(=O)N3CCOCC3)ccc2Cl)c([N+](=O)[O-])n1 | – | 4.1 µM (active) |
| O=C(COc1cccnc1[N+](=O)[O-])NCCc1ccc(Cl)cc1 | – | 3.65 µM (active) |
| COc1ccc(-c2coc3cc(O)ccc3c2=O)cc1 | – | 1.16 µM (active) |
| O=C(Nc1ccc(-c2cn3ccccc3n2)cc1)c1ccco1 | – | 8.18 µM (active) |
| Cc1cc(C2=NNC(=NC3CC3)SC2)c(C)n1-c1ccccc1F | – | 1.45 µM (active) |
| O=C1CSC(c2ccc(F)cc2)N1c1c(F)cccc1F (stereo not given) | -0.629% (inactive) | – |

| Compound | activity change, negative = killing | Potency |
| --- | --- | --- |
| O=C(N/N=C/c1ccc([N+](=O)[O-])s1)c1ccccc1 | – | 1.63 µM (active) |
| O=[N+]([O-])c1ccc(/C=N/Nc2ccnc3cc(Cl)ccc23)o1 | – | 2.05 µM (active) |
| NC(=O)CCCn1c(C(=O)c2cc(Cl)c(N)c(Cl)c2)c2ccc([N+](=O)[O-])cc2[n+]1[O-] | – | 5.16 µM (active) |
| Cc1ccc(OCC(=O)c2cc(C)n(Cc3ccco3)c2C)c([N+](=O)[O-])n1 | – | 1.16 µM (active) |
| O=C(Nc1ccc(N2CCCC2)c(Cl)c1)c1ccc([N+](=O)[O-])o1 | – | 1.83 µM (active) |
| CCCNC(=O)Cn1c(=O)n(C)c2ccccc21 | 2.52% (inactive) | – |
| N#Cc1c(NC(=O)c2ccc([N+](=O)[O-])o2)sc2c1CCC2 | – | 0.365 µM (active) |
| CC(=O)NC(Cc1ccc(F)cc1)C(=O)NC1CCN(c2ncccc2[N+](=O)[O-])CC1 (stereo not given) | – | 1.83 µM (active) |
| CCOC(=O)CSc1ccc(C(=O)NCCCN2CCOCC2)cc1[N+](=O)[O-] | – | 18.3 µM (active) |
| CC(=O)c1c(COC(=O)c2ccccc2Cl)nc2ccccc2[n+]1[O-] | – | 14.5 µM (active) |
| Cc1ccc(NCC(=O)N/N=C\c2ccc([N+](=O)[O-])o2)cc1 | – | 0.65 µM (active) |
| O=C(N/N=C\c1ccc(O)c([N+](=O)[O-])c1)C1COc2ccccc2O1 (stereo not given) | – | 5.16 µM (active) |
| Cc1nc(CS(=O)(=O)c2ccc(Cl)cc2)sc1C(=O)O | 7.64% (inactive) | – |
| Clc1ccc2c(N/N=C/c3cccc(Br)c3)ccnc2c1 | – | 1.45 µM (active) |
| CCC(C(=O)OC)n1c(-c2ccccc2)nc2ccccc2c1=O (stereo not given) | 1.17% (inactive) | – |
| NC(=O)c1oc2ccccc2c1NC(=O)c1ccc([N+](=O)[O-])o1 | – | 0.65 µM (active) |
| Nc1ccc(/C=C/c2nccc3ccccc23)cc1 | – | 3.26 µM (active) |
| CC(C)C(=O)N1CCN(c2ccc(NC(=O)c3ccc([N+](=O)[O-])o3)cc2Cl)CC1 | – | 1.03 µM (active) |
| O=C(N/N=C\c1ccc([N+](=O)[O-])s1)C1COc2ccccc2O1 (stereo not given) | – | 4.1 µM (active) |
| O=C(CSc1ccc(Cl)cc1)N/N=C/c1ccc([N+](=O)[O-])o1 | – | 0.818 µM (active) |
| O=C(COc1cccnc1[N+](=O)[O-])Nc1cc(S(=O)(=O)N2CCCCC2)ccc1Cl | – | 1.45 µM (active) |
| O=c1/c(=C/c2ccc(O)c([N+](=O)[O-])c2)sc2nc3ccccc3n12 | – | 2.59 µM (active) |
| O=C(N/N=C\c1ccc([N+](=O)[O-])o1)C1COc2ccccc2O1 (stereo not given) | – | 0.818 µM (active) |
| CCOC(=O)C1=C(C)NC2=C(C(=O)c3ccccc32)C1c1ccc([N+](=O)[O-])o1 (stereo not given) | – | 0.729 µM (active) |

| Compound | activity change, negative = killing | Potency |
| --- | --- | --- |
| CC(=O)c1c(C)n([O-])c2ccc(C)cc2[n+]1=O | – | 0.41 µM (active) |
| C#CCCOC(=O)Nc1ccccc1 | -5.13% (inactive) | – |
| COC(=O)[C@@]12CCCCN1[C@H](c1ccc(-c3ccc(C(C)=O)cc3)cc1)[C@@H]1C(=O)N(C)C(=O)[C@@H]12 | -23.9% (inactive) | – |
| NC(=O)c1c(NC(=O)CCCn2cnc([N+](=O)[O-])n2)sc2c1CCCC2 | – | 7.29 µM (active) |
| Cc1cnc([N+](=O)[O-])n1CCOC(=O)NC(=O)c1ccc(C(F)(F)F)cc1 | – | 0.259 µM (active) |
| CC1CCN(c2c([N+](=O)[O-])nn(-c3ccc4c(c3)OCCO4)[n+]2[O-])CC1 | – | 1.03 µM (active) |
| Cc1ccc(C)c(N2CCN(C(=S)Nc3ccc4nc(N5CCN(C)CC5)cc(C)c4c3)CC2)c1 | – | 1.3 µM (active) |
| O=C(Nc1ccc2oc(-c3cccnc3)nc2c1)c1ccc([N+](=O)[O-])o1 | – | 0.918 µM (active) |
| COc1ccc(C2CC(c3ccccc3)Nc3ncnn32)cc1 (stereo not given) | -23.7% (inactive) | – |
| CC(=O)OCCSc1c(-c2ccccc2)c2cc(Cl)ccc2[nH]c1=O | -2.52% (inactive) | – |
| O=C(Nc1nc2ccccc2s1)c1ccc([N+](=O)[O-])o1 | – | 1.03 µM (active) |
| Cc1cc(C(=O)CCC(=O)NC(C)c2ccc(S(N)(=O)=O)cc2)c(C)s1 (stereo not given) | -28% (inactive) | – |
| CCc1ccc(C(=O)Nc2nc3ccccc3[nH]2)cc1 | – | 0.46 µM (active) |
| CCN1/C(=C\c2ccc3ccccc3[n+]2CC)Sc2cc(C)ccc21 | -1.8% (inactive) | – |
| CC(C)(C)[C@H](N)C(=O)N[C@H]1CCC2C3CC=C4C[C@@H](O)CC[C@]4(C)C3CC[C@@]21C (stereo not given in full) | – | 2.9 µM (active) |
| COCCNc1cc(NCCOC)c([N+](=O)[O-])cc1[N+](=O)[O-] | – | 1.45 µM (active) |
| O=[N+]([O-])c1cccc(/C=C/c2nc[nH]c2[N+](=O)[O-])c1 | – | 2.05 µM (active) |
| CCn1nc(-c2ccccc2C)nc2c(=O)n(C)c(=O)nc1-2 | – | 0.103 µM (active) |
| COc1ccc(-c2cn3cc([N+](=O)[O-])ccc3n2)cc1OC | – | 1.83 µM (active) |
| Cc1oc2c(c1C(=O)N1CCOCC1)C(=O)c1ccccc1C2=O | – | 3.26 µM (active) |
| Cc1c[n+]([O-])ccc1[N+](=O)[O-] | – | 1.3 µM (active) |
| CC(C)CNC(=S)NC(=O)c1csc([N+](=O)[O-])c1 | – | 1.3 µM (active) |
| O=C(COc1cccnc1[N+](=O)[O-])Nc1ccc2c(c1)CCC2 | – | 16.3 µM (active) |
